HT1080NT lethal – qHTS for induction of synthetic lethality in tumor cells producing 2HG: qHTS for the HT-1080-NT fibrosarcoma cell line | HT-1080-NT fibrosarcoma viability, CellTiter-Glo ATP luminescence, 48 h | Potency, µM (highest dose often 46.1 µM), actives largely listed as cytotoxic | actives 1.6% (n = 360,000);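 note: NT is the 2HG producing partner of a matched IDH1 knockdown line; nearly all actives have a fitted effect of over 55% in size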
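750 cells/well, RPMI + 5% FBS; 2 h settle, compound pin-transfer, 48 h at 37 degrees C. CellTiter-Glo 10 min RT, luminescence. Normalized to DMSO and media-only wells.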
HT1080 IDH1KD tx – qHTS for induction of synthetic lethality in tumor cells producing 2HG: qHTS for the HT-1080-IDH1KD cell line | HT-1080 IDH1 knockdown viability, ATP luminescence, 48 h | Potency, µM (series often up to 46.1 µM), hits mostly cytotoxic | actives 2% (n = 360,000)
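Using the IDH1-knockdown HT-1080 line run in the same batch and compound series as the NT line, viability after 48 h at 37 °C was determined by CellTiter-Glo luminescence and expressed as % activity.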
DT40 TDP1 CPT – qHTS for Inhibitors of human tyrosyl-DNA phosphodiesterase 1 (TDP1): qHTS in cells in presence of CPT. chicken DT40 Tdp1-/-;hTDP1 cells + 20 nM CPT, ATP luminescence, 48 h. Potency, µM (top dose mostly 46.2 µM), usual class: inhibitors. actives 12% (n = 420,000). AID 686979, 2013; note: nearly all actives have a fitted effect of over 55% in size
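Chicken DT40 Tdp1-/- cells complemented with human TDP1, 400 cells/well, exposed to compounds plus 20 nM camptothecin for at least 48 h at 37 C; viability read as ATP content by CellTiter-Glo luminescence.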
DT40 TDP1 no CPT – qHTS for Inhibitors of human tyrosyl-DNA phosphodiesterase 1 (TDP1): qHTS in cells in absence of CPT | DT40 Tdp1-/- hTDP1 cells, no CPT, ATP luminescence, 48 h | Potency, µM (top dose mostly 46.2 µM), usual class: inhibitors | actives 15% (n = 420,000) | AID 686978, 2013; note: nearly all actives have a fitted effect of over 55% in size
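DT40 Tdp1-/-;hTDP1 cells, no CPT (DMSO vehicle only), 400 cells/well; compounds pin-transferred; ≥48 hr, 37 °C; CellTiter-Glo 30 min RT dark, luminescence read.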
IL-1B inflam inh – qHTS for Inhibitors of Inflammasome Signaling: IL-1-beta AlphaLISA Primary Screen | THP-1 LPS/ATP IL-1B secretion, AlphaLISA, 16 h; hits give low values | actives 4.7% (n = 360,000) | AID 743279, 2014 | activity change, % at 57.5 µM; in the data active = activity change below about -50%; inconclusive = mostly about -30% to -49%
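Secreted IL-1B measured by AlphaLISA bead assay after 16 h compound exposure of THP-1 cells; compounds (final up to 57.5 uM) added 1 h before LPS (250 ng/mL) and ATP (1.25 mM) stimulation; lower signal means less secretion.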
Numbers stand for hits; n = inactive; u = inconclusive; x = no result shown; [ ] = remark or other dose. The list is not random: actives were taken first. Their share in the collection is about 19%. Unless noted, calls come from the whole dose curve; as a rule, active = well fitted curve in the direction sought with a large enough effect; inconclusive = small, poorly fitted or top-dose-only effect, or another doubt; inactive = no such curve, though single readings can be large; an effect the other way counts as inactive or inconclusive.

SMILES | HT1080NT lethal | HT1080 IDH1KD tx | DT40 TDP1 CPT | DT40 TDP1 no CPT | IL-1B inflam inh
Nc1ccc(O)cc1 | x | x | 7.7µM | 12µM | x
CCCCn1c(CCl)nc2cc(S(=O)(=O)N3CCOCC3)ccc21 | n | u | 4.6µM | 6.5µM | x
Cc1cccc(N2CCN(C(=O)c3cc(C)oc3C)CC2C)c1 (configuration not stated) | n | n | u | 16.4µM | u
Cc1c(CCOC(=O)C2C3CC4CC(C3)CC2C4)sc[n+]1CC(=O)c1ccc(Br)cc1 (configuration not stated) | u | u | u | 18µM | -85
O=C(O)CSc1ncnc2sc3c(c12)CCCC3 | n | n | n | n | n
COc1ccccc1-c1cnn2c(NCCc3ccccc3)cc(C)nc12 | n | n | n | u | u
COc1ccc(Br)cc1CNC(=O)CCCn1c(=O)c2cccn2c2cccnc21 | x | x | u | 18µM | x
O=C(CSCc1cnn(-c2ccccc2)c1-n1cccc1)NCc1cccnc1 | n | n | u | u | n
O=C(Nc1ccccc1)c1cc(C2CCCCN2C(=O)c2ccccc2)on1 (configuration not stated) | n | n | 20.6µM | u | n
COc1ccc(NC(=O)CSc2nnc(NC(=O)c3ccccc3C(=O)O)s2)cc1 | n | n | 26µM | u | n
CS(=O)(=O)N(CCc1ccccc1)CC(=O)N1CCN(c2ccccc2)CC1 | n | n | n | n | n
N/C(=N/OC(=O)c1ccccc1Cl)c1ncc([N+](=O)[O-])s1 | 29.1µM | 18.4µM | 3.66µM | 8.2µM | -87.8
Cn1c(=O)c2cc(C(=O)Nc3cccc(C#N)c3)sc2c2ccccc21 | x | x | u | n | x
CCN(C(=O)CSC1=Nc2ccccc2C2CC=NN12)C1CCS(=O)(=O)C1 (configuration not stated) | n | n | u | u | n
COc1ccc2[nH]c(=O)c(CN(CC3CCCO3)C(=O)Nc3ccc(F)cc3)cc2c1 (configuration not stated) | n | n | 16µM | 12µM | n
CCC(=O)Nc1ccc(NC(=O)CSc2nnnn2-c2cccnc2)cc1C | n | n | n | n | n
Cc1cccc(C)c1NC(=O)NS(=O)(=O)c1ccccc1 | n | n | n | n | n
CCN1C/C(=C/c2ccc(N3CCOCC3)cc2)C(=O)/C(=C/c2ccc(N3CCOCC3)cc2)C1 | u | 21µM | u | u | -103
CCOc1ccccc1CNC(=O)CCn1ccc2cc(S(=O)(=O)N3CCC(C)CC3)ccc21 | x | x | 9.2µM | 12µM | x
Cc1ccn2c(=O)c(NC(=O)c3cccc([N+](=O)[O-])c3C)c(C)nc2c1 | x | x | 15µM | 18µM | x
CC(/C=C/C=C/c1ccccc1)=N/NC(=O)C(O)c1ccccc1 (configuration not stated) | n | n | n | 18.4µM | n
Cc1cc(Cl)ccc1N(CC(=O)NCc1ccc2c(c1)OCO2)S(C)(=O)=O | n | n | u | u | n
COc1ccccc1NC(=O)C1CCCN(c2nnc(C)c3c(C)n(-c4ccccc4)nc23)C1 (configuration not stated) | x | x | 16µM | 8.2µM | x
CC1(OC(=O)C2CCCC2)C(=O)C=C2C=C(c3ccsc3)N(C(CO)CO)C=C2C1=O (configuration not stated) | n | n | n | n | n
COc1ccc(-c2cc(C(F)(F)F)nc(S(=O)(=O)CCC(=O)N3CCOCC3)n2)cc1 | n | n | 6.5µM | 12µM | -118
SMILES | HT1080NT lethal | HT1080 IDH1KD tx | DT40 TDP1 CPT | DT40 TDP1 no CPT | IL-1B inflam inh
N#Cc1c(-c2ccc(Cl)cc2)c(C#N)c(=O)n(N)c1N | n | n | u | 29µM | n
Cc1ccc(CNC(=O)CCc2c(C)nn(-c3ccc(N4CCOCC4)nn3)c2C)cc1 | n | n | n | u | n
CCOCCCNC(=O)c1cc2c(-c3ccc(OC)c(OC)c3)nn(C)c2s1 | x | x | 7.3µM | 18µM | x
O=C(CNC(=O)COc1ccccc1)NCc1cccnc1 | n | n | n | n | n
Cc1ccccc1C(=O)N1CCC(C(=O)Nc2cccc(S(=O)(=O)N3CCCCC3)c2)CC1 | n | n | u | u | n
CCCN(CCC)C(=O)/C=C/c1cccc([N+](=O)[O-])c1 | n | n | u | u | n
O=C(c1ccc(O)c(Br)c1)c1cc(Br)ccc1O | 5.8µM | u | u | u | n
COC(=O)[C@@H]1CCCN1C(=O)c1cnn(-c2nccc(-c3cc(C)sc3C)n2)c1C1CC1 | x | x | n[9.04 µM] | u | x
CC(C)NC(=O)c1cn(C2CCC(NC(=O)C(C)(C)C)CC2)nn1 (configuration not stated) | x | x | n[9.04 µM] | n | x
COc1ccc(N(C)S(=O)(=O)c2cccc(C(=O)Nc3ccc(N4CCOCC4)cc3)c2)cc1 | n | n | 18.4µM | 23.1µM | n
CCOc1c(Br)cc(C2CC(=O)Nc3cc4c(cc32)OCO4)cc1OC (configuration not stated) | x | x | 2.9µM | 4.6µM | x
O=C(CCc1ccccc1)OCC(=O)c1cccc([N+](=O)[O-])c1 | n | n | n | n | n
COc1ccc(C(=O)NNC(=S)NC(=O)c2cccs2)cc1 | u | u | 15µM | u | n
CC12CC3OC3CC1CCC1C2CCC2(C)C1CCC21OCCO1 (configuration not stated) | n | n | u | u | n
O=S(=O)(c1ccccc1)N1CCN(S(=O)(=O)c2ccc(F)cc2)CC1 | n | n | n | n | n
O=C(/C=C/c1ccc([N+](=O)[O-])cc1)c1ccccc(=O)c1O | 6.5µM | 5.8µM | 2.6µM | 3.3µM | -98
O=C1CCC(C(=O)O)N1 (configuration not stated) | n | n | n | n | n
COc1ccc(CNC(=O)CC[C@H]2O[C@@H](n3ccc(=O)[nH]c3=O)[C@H](O)[C@@H]2O)cc1 | n | n | n | n | n
Cc1nc(COc2ccc(C(=O)Nc3ccccc3N3CCOCC3)cc2)cs1 | n | n | u | 15µM | u
COc1ccc(Br)cc1CC1C(=O)Nc2ccccc21 (configuration not stated) | x | x | 8.2µM | 7.31µM | x
Cc1ccc(NC(=O)CCN2CCN(CCO)CC2)cc1C | x | x | n | n | x
CCOc1cc(C)c(Cl)cc1S(=O)(=O)n1cnc2ccccc21 | n | n | n | u | n
Cc1ccccc1-c1cc(C(=O)n2cccn2)c2cc(Cl)ccc2n1 | u | 10µM | u | n | n
